The nature of assay [1]: ATG_E_Box_CIS: Attagene CIS-FACTORIAL HepG2 Assay for human Enhancer Box (E-box) (AID 2282936). The following applies: HepG2 E-box cis-reporter transcription, actives raise or lower the signal. Summed up:
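Transiently transfected HepG2, endogenous TF-driven reporters, 24 h dosing. Readout: RT-PCR plus capillary electrophoresis of fluorescent reporter fragments. Gain or loss of signal fitted bidirectionally against DMSO baseline.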

Assay [2] can be described thus: ATG_M_61_CIS: Attagene CIS-FACTORIAL HepG2 Assay for M61 Transcription Factor (Internal Marker) (AID 2282937). As to conditions: HepG2 Attagene CIS-FACTORIAL M61 internal marker reporter; actives raise or lower the signal. Put shortly:
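This endpoint serves as an internal background control within a multiplexed HepG2 cis-reporter panel. Cells are exposed for 24 h; reporter mRNA is amplified, fluorescently labelled and sized by capillary electrophoresis, with DMSO as negative control.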

Assay [3] is described as follows: ATG_M_19_CIS: Attagene CIS-FACTORIAL HepG2 Assay for M19 Transcription Factor (Internal Marker) (AID 2282939). The following applies: HepG2 Attagene CIS-FACTORIAL M19 internal marker reporter; actives raise or lower the signal. Summed up: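 In this multiplexed cell assay, transiently transfected HepG2 reporter units report endogenous transcription-factor activity; after 24 hours of treatment, labelled reporter cDNA fragments are quantified by capillary electrophoresis and fitted bidirectionally against DMSO.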

Assay [4] can be described thus: ATG_ERE_CIS: Attagene CIS-FACTORIAL HepG2 Assay for Estrogen Response Element (ERE) (AID 2282940). As to conditions: HepG2 ERE cis-reporter, Attagene RNA transcript; actives raise or lower the signal. Summed up: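 Measuring endogenous transcription factor output, the assay doses transfected HepG2 cells for 24 hours and quantifies reporter transcripts by fluorescent RT-PCR and capillary electrophoresis, with DMSO as baseline.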

The nature of assay [5]: ATG_Ets_CIS: Attagene CIS-FACTORIAL HepG2 Assay for human Erythroblast Transformation Specific (ETS) (AID 2282941). The following applies: HepG2 ETS cis-reporter transcription; AC50: actives raise or lower the signal unless noted; outcome: actives raise or lower the signal unless noted. Put shortly:
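Cis-regulated reporter mRNA induction in HepG2 (transient transfection), 24 h exposure, RT-PCR plus capillary electrophoresis detection; DMSO serves as negative control and baseline.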

Assay [6] addresses Hepatocyte nuclear factor 3-beta (Homo sapiens) (UniProt Q9Y261). Kind of assay: ATG_FoxA2_CIS: Attagene CIS-FACTORIAL HepG2 Assay for human Forkhead box A2 (FOXA2) (AID 2282942). The following applies: HepG2 cis-reporter transcription factor activity, 24 h; actives raise or lower the signal. Put shortly: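 Cells: HepG2, transient multiplex reporter transfection. Exposure 24 h. Detection: reporter-specific RT-PCR, fluorescent labelling, restriction digest, capillary electrophoresis. Analysis: bidirectional curve fit, DMSO as negative control.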

Assay [7] is described as follows: ATG_FoxO_CIS: Attagene CIS-FACTORIAL HepG2 Assay for human Forkhead box O (FoxO) (AID 2282943). The following applies: HepG2 Attagene cis-reporter, FoxO element, mRNA; actives raise or lower the signal. Summed up:
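Read-out: fluorescence of 6-FAM-labelled reporter cDNA fragments resolved by capillary electrophoresis. Transiently transfected HepG2 cells were dosed for 24 h; activity fitted in both directions relative to DMSO controls.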

Assay [8] is described as follows: ATG_GATA_CIS: Attagene CIS-FACTORIAL HepG2 Assay for human GATA Binding Protein (AID 2282944). As to conditions: HepG2 GATA cis-element reporter, Attagene multiplex mRNA; actives raise or lower the signal. Put shortly:
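Measures endogenous transcription factor-driven reporter mRNA in HepG2 cells transiently carrying cis-regulated constructs. 24 h dosing; RNA via oligo(dT) reverse transcription, PCR, HpaI digestion, capillary electrophoresis; fitted relative to DMSO.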

The nature of assay [9]: ATG_GLI_CIS: Attagene CIS-FACTORIAL HepG2 Assay for human Zinc Finger Protein GLI1 (AID 2282945). As to conditions: HepG2, Attagene cis-factorial reporter mRNA, GLI element; actives raise or lower the signal. Put shortly: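 Transiently transfected HepG2 cells report endogenous transcription factor activity via cis-element-driven reporter units. After 24 h compound exposure, reporter mRNA was measured by RT-PCR with capillary electrophoresis; bidirectional fitting against DMSO baseline.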

Assay [10] deals with Bile acid receptor (Homo sapiens) (UniProt Q96RI1). In words: ATG_IR1_CIS: Attagene CIS-FACTORIAL HepG2 Assay for human Nuclear Receptor Subfamily 1 Group H Member 4 (NR1H4), IR1 submotif (AID 2282946). The following applies: IR1 reporter transcription, actives raise or lower the signal. Summed up: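 Fluorescence of capillary-separated, HpaI-digested RT-PCR reporter products gave IR1-element mRNA induction in HepG2 cells 24 h after dosing. Endogenous transcription factors drove the cis-regulated reporters; activity was fitted bidirectionally against DMSO.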

The nature of assay [11]: ATG_GRE_CIS: Attagene CIS-FACTORIAL HepG2 Assay for human Glucocorticoid Response Elements (GRE) (AID 2282947). As to conditions: HepG2 GRE cis-reporter, Attagene multiplex mRNA; AC50: actives raise or lower the signal unless noted; outcome: actives raise or lower the signal unless noted. Summed up:
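Read-out: fluorescent reporter-transcript fragments separated by capillary electrophoresis after RT-PCR. Transiently transfected HepG2 cells carrying cis-element-driven reporter units were dosed for 24 h; gain or loss of signal fitted against DMSO control.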

Assay [12] is described as follows: ATG_ISRE_CIS: Attagene CIS-FACTORIAL HepG2 Assay for human Interferon Regulatory Factor 1 (IRF1) binding to an Interferon-Stimulated Response Element (ISRE) (AID 2282948). The following applies: HepG2 ISRE cis-reporter (Attagene), mRNA transcription readout; actives raise or lower the signal. Summed up:
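Multiplexed mRNA reporter readout in human liver HepG2 cells: cis-element-driven reporters transfected, compound added for 24 h, transcripts amplified, fluorescently labelled and sized by capillary electrophoresis; curve fitting bidirectional against DMSO.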

Assay [13] is described as follows: ATG_M_32_CIS: Attagene CIS-FACTORIAL HepG2 Assay for M32 Transcription Factor (Internal Marker) (AID 2282949).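 Note: background control marker of the multiplexed CIS panel rather than a real target.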 As to conditions: HepG2 Attagene cis-factorial M32 reporter, mRNA; actives raise or lower the signal. Put shortly: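 Transient MRTU transfection of HepG2; 24 h compound treatment; TriZol RNA, oligo(dT) RT, reporter PCR, 6-FAM primer extension, HpaI cut, CE. Gain/loss of signal vs DMSO.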

Assay [14] can be described thus: ATG_M_06_CIS: Attagene CIS-FACTORIAL HepG2 Assay for M06 Transcription Factor (Internal Marker) (AID 2282950). As to conditions: HepG2 Attagene CIS-FACTORIAL M06 internal marker reporter; actives raise or lower the signal. Summed up: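 One of many multiplexed endpoints: HepG2 reporter mRNA after 24 h dosing, detected by RT-PCR and capillary electrophoresis fluorescence; gain or loss of signal analysed against DMSO.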

In assay [15] the target is Hypoxia-inducible factor 1-alpha (Homo sapiens) (UniProt Q16665). In words: ATG_HIF1a_CIS: Attagene CIS-FACTORIAL HepG2 Assay for human Hypoxia Inducible Factor 1 (HIF1A) (AID 2282951). As to conditions: HepG2 Attagene cis-factorial HIF1a reporter transcription; actives raise or lower the signal. Summed up:
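HepG2, transient cis-reporter library, 24 h dosing. RNA → RT (oligo dT) → PCR → 6-FAM primer extension → HpaI → CE. Bidirectional curve fit vs DMSO.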

Assay [16] addresses Hepatocyte nuclear factor 6 (Homo sapiens) (UniProt Q9UBC0). In words: ATG_HNF6_CIS: Attagene CIS-FACTORIAL HepG2 Assay for human Hepatocyte Nuclear Factor 6 (HNF6) (AID 2282952). As to conditions: HepG2 Attagene cis-factorial HNF6 reporter transcription; actives raise or lower the signal. Put shortly: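 Endogenous factor activity read in transiently transfected HepG2 via promoter-regulated reporter transcripts. RNA harvested 24 h post-dosing, reverse-transcribed, PCR-amplified, FAM-labelled, HpaI-digested and resolved by capillary electrophoresis; fitted in both directions against DMSO.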

Assay [17] deals with Heat shock factor protein 1 (Homo sapiens) (UniProt Q00613). In words: ATG_HSE_CIS: Attagene CIS-FACTORIAL HepG2 Assay for human Heat Shock Transcription Factor 1 (HSE) (AID 2282953). The following applies: HepG2 HSE cis-reporter, Attagene RNA transcription; actives raise or lower the signal. Summed up:
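Using HepG2 with transfected cis-driven reporter constructs, compound effects on endogenous factor activity are scored as reporter mRNA change at 24 h. Detection: RT-PCR, HpaI digestion, capillary electrophoresis; bidirectional fitting to DMSO.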

Assay [18] can be described thus: ATG_MRE_CIS: Attagene CIS-FACTORIAL HepG2 Assay for human Metal Responsive Element (MRE) (AID 2282954). As to conditions: HepG2 MRE cis-reporter transcription, Attagene multiplex; actives raise or lower the signal. Summed up:
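RT-PCR/capillary electrophoresis readout of reporter mRNA, 24 h post-dosing, in HepG2 cells transfected with multiplexed cis-regulated reporter constructs. Gain or loss of signal fitted bidirectionally against DMSO baseline.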

Assay [19] is described as follows: ATG_PBREM_CIS: Attagene CIS-FACTORIAL HepG2 Assay for human Phenobarbital-responsive Enhancer Module (PBREM) (AID 2282955). The following applies: HepG2 PBREM cis-reporter, Attagene multiplexed transcription; actives raise or lower the signal. Summed up:
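HepG2, transient MRTU transfection, 24 h dosing; RNA → oligo(dT) RT → PCR → 6-FAM extension → HpaI → CE. Bidirectional fit vs DMSO.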

Activity calls are given as the source filed them. Rule for the calls: active = hit-call score of the fitted dose curve at least 0.9, where 1 is the maximum; inactive = score below 0.9.

Chain of Bile acid receptor (Homo sapiens) (Q96RI1 whole entry, looked up): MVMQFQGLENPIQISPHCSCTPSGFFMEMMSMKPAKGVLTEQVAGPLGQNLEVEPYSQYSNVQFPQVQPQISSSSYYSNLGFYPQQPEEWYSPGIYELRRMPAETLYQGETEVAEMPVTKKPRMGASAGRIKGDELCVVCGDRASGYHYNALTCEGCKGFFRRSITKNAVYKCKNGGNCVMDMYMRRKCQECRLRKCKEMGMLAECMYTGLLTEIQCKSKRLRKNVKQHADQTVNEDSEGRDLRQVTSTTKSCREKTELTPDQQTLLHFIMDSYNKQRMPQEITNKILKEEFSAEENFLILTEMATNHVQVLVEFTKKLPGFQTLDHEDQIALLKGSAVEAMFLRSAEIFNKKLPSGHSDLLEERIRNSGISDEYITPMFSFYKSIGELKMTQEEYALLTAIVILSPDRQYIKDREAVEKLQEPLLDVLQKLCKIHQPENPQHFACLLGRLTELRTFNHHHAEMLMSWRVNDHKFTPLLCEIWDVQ
Chain of Heat shock factor protein 1 (Homo sapiens) (Q00613 whole entry, looked up): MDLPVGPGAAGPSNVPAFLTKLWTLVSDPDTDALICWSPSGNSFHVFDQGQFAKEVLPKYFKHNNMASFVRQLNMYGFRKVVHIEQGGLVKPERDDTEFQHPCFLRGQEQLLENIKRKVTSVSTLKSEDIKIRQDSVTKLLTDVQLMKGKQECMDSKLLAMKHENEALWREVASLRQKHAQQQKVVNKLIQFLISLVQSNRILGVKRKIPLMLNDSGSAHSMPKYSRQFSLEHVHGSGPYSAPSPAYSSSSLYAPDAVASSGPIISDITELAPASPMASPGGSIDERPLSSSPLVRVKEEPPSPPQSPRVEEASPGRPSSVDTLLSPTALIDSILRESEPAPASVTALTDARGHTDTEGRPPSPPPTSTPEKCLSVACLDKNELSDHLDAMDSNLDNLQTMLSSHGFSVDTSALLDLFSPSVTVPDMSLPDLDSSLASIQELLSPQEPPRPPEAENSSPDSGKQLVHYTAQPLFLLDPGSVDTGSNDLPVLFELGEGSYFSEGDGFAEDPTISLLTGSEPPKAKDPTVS
Chain of Hypoxia-inducible factor 1-alpha (Homo sapiens) (Q16665 whole entry, looked up): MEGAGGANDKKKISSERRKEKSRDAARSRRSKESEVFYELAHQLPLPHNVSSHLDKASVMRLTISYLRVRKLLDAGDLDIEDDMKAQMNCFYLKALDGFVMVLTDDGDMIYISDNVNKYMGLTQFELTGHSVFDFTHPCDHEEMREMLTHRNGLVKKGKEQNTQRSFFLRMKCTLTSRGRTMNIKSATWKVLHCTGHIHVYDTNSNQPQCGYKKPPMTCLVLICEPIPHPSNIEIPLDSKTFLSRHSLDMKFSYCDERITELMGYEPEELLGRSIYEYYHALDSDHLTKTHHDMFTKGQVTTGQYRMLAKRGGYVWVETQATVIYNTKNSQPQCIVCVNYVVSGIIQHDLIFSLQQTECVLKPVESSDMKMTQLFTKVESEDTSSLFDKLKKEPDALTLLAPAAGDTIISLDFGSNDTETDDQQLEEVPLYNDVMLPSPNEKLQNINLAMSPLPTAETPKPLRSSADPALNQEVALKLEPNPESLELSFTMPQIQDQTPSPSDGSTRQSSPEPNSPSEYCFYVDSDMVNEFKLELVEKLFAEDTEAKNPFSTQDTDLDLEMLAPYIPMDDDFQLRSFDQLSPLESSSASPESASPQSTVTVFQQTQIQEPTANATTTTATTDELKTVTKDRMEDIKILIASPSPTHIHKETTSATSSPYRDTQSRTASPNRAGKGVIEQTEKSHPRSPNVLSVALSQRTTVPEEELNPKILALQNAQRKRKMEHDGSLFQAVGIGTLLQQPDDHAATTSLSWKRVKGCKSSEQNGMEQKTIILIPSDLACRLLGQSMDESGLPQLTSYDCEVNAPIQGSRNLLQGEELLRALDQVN
Chain of Hepatocyte nuclear factor 6 (Homo sapiens) (Q9UBC0 whole entry, looked up): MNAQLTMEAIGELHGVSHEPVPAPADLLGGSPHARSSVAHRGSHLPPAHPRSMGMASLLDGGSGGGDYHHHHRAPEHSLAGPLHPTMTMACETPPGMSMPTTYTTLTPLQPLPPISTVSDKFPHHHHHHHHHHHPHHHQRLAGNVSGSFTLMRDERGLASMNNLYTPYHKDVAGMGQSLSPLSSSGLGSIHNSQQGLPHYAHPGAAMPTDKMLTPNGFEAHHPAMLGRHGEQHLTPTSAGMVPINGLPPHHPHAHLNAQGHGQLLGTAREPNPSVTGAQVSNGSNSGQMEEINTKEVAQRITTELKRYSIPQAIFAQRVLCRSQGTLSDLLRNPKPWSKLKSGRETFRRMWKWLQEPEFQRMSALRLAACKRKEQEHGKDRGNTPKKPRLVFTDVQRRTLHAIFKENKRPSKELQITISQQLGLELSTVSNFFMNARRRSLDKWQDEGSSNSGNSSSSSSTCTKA
Chain of Hepatocyte nuclear factor 3-beta (Homo sapiens) (Q9Y261 whole entry, looked up): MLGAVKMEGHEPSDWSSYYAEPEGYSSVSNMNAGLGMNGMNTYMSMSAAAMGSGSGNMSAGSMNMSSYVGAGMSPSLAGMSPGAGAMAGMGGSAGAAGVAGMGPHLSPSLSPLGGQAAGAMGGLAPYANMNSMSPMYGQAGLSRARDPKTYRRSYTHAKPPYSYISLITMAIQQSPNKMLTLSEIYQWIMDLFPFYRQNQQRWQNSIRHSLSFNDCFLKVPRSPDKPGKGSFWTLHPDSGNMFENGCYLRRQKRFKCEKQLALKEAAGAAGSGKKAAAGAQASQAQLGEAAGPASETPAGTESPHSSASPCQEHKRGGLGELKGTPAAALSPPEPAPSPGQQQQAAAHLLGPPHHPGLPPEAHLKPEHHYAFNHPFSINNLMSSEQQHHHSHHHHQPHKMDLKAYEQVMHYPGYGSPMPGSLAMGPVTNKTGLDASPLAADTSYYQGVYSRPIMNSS

Turning to `COc1cccc(O)c1`, the result in [1], in [2], in assay [3], in [4], in assay [5] and in assay [6] was inactive. The call in assay [7], in [8], in assay [9], in assay [10], in assay [11] and in assay [12] was inactive. Besides, the call in assay [13], in assay [14], in assay [15], in assay [16], in assay [17] and in assay [18] was inactive. For the same compound, the outcome in assay [19] was inactive.

Consider `CC1CCC(CO)CC1` (stereo not drawn), for which the outcome in assay [1], in [2], in assay [3], in [5], in assay [7] and in assay [8] was inactive. The call in assay [9], in assay [11], in assay [12], in assay [13], in assay [14] and in [15] was inactive. Moreover, the result in assay [16], in [17], in assay [18] and in assay [19] was inactive.

On to `OCC(CO)(CBr)CBr`, for which the result in assay [1], in assay [2], in assay [3], in assay [5], in assay [6] and in assay [7] was inactive. The result in assay [8], in [10], in assay [11], in [12], in [13] and in assay [14] was inactive. Moreover, the result in assay [15], in assay [16], in [17], in assay [18] and in [19] was inactive.

The AC50 is the midpoint of the concentration-response curve, whichever way the signal moves. In the case of `CCCCCCOC(=O)c1ccc(O)cc1`, the AC50 in assay [1] was 51.6 µM (active); in assay [4], 8.86 µM (active); in assay [5], 54.1 µM (active); in assay [9] it was 60.3 µM (active); in [10], 47.5 µM (active); in assay [16] it was 52.7 µM (active). In addition, the values for the concentration at half-maximal activity (AC50) in assay [17], in assay [18] and in assay [19] were 60.8 µM (active), 59.6 µM (active) and 29.8 µM (active), respectively. Moreover, the compound was called inactive in assay [2], in assay [3], in assay [6], in [7], in [8] and in assay [11]. Also, the result in assay [13], in assay [14] and in assay [15] was inactive.

`Cc1ccc(S(=O)(=O)O)cc1`: the result in assay [1], in assay [2], in [3], in assay [5], in assay [7] and in assay [8] was inactive. The compound was classed as inactive in assay [9], in assay [12], in [13], in assay [14], in assay [15] and in assay [16]. The compound was classed as inactive in assay [18].

The values are drawn from PubChem BioAssay (EPA / NIEHS).
